An excerpt weighted towards active compounds, which were near 5.1% of everything screened.
NR3A LBD binder: modulates the human NR3A ligand-binding domain. NR3A LBD differential scanning fluorimetry, Tm shift; 0% = protein alone, 100% = glycine-bound protein. Tm shift relative to glycine control, % at 25 µM. 340,000 tested, 2.5% active;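 active means melting temperature shift of at least 10% of the positive control shift, at one fixed dose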
TMEM16A inh: blocks the mouse calcium-activated chloride channel TMEM16A | AID 588511 | Q8BHY3 | normalized B-score (activity score, 25-100; higher = stronger inhibition) at 10 µM | 310,000 tested, 1.2% active | HEK293 TMEM16A/YFP iodide influx fluorescence, ionomycin;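 active means ratio plate-corrected score three or more library SD toward inhibition, starting fluorescence score within five deviations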;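 further: score derived from kinetic fluorescence span divided by baseline fluorescence per well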
Target sequence (Q8BHY3 whole entry, looked up): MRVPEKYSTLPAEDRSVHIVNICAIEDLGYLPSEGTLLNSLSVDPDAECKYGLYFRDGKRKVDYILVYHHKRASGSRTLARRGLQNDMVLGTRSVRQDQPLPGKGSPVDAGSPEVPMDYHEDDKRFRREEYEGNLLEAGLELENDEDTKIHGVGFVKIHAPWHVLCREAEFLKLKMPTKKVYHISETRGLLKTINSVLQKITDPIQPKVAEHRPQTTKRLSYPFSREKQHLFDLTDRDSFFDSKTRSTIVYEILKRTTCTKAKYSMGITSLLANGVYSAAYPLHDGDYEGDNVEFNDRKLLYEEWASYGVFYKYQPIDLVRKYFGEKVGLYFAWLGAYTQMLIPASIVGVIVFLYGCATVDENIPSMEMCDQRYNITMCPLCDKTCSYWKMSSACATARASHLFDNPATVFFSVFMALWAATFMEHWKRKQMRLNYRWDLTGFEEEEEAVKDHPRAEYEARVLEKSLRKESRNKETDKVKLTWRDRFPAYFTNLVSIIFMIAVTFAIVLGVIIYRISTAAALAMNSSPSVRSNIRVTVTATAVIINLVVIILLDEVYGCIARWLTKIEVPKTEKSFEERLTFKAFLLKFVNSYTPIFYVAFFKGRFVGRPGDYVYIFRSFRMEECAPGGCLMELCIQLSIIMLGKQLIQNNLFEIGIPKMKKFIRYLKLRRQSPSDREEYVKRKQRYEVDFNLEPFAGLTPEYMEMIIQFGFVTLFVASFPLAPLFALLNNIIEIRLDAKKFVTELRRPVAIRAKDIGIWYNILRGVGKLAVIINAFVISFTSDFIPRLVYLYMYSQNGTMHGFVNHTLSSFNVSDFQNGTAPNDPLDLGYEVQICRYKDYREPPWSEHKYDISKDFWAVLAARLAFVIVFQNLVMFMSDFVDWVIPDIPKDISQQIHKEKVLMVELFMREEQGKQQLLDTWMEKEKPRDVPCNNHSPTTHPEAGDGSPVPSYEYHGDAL
MPTP block: inhibitors of mitochondrial permeability transition pore | isolated mouse mitochondria, Ca2+ swelling absorbance, 30 min | inhibition, % at 10 µM | 360,000 tested, 1.4% active | AID 602449;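 active means inhibition of 50% or more, scaled per plate between neutral and stimulator controls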;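 further: 0% = DMSO wells given calcium and 100% = 1 mM EGTA wells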
TMEM16A act: mouse TMEM16A channel activation, primary screen; Q8BHY3; HEK293 TMEM16A/YFP-H148Q/I152L, iodide quench fluorescence; active compounds read low; B-score at 10 µM; 340,000 tested, 0.3% active;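 active means fluorescence-ratio B-score plate-corrected deviation score at least 3 library SD below zero, with starting fluorescence score within 5 deviations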;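 further: channel opened by trigger with iodide after compound preincubation; score built on the fluorescence ratio of max minus min over baseline; more negative score means more quench and so TMEM16A activation or potentiation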
CRFR2-BP antag: CRF-BP/CRF-R2 complex antagonism | HEK293 CRF-R2/CRF-BP, CRF-induced calcium fluorescence | inhibition, % at 11.8 µM | 350,000 tested, 0.59% active | AID 588475;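 active means inhibition of the ligand-induced calcium signal above about 50% at the single tested concentration, limit read from the data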
CRFBP-R2 agonist: agonists of human CRF-binding protein/CRF-R2 receptor complex. activation, % at 13.2 µM. 350,000 tested, 0.46% active. HEK293 CRF-R2/CRF-BP, calcium dye fluorescence (FLIPR); percent of saturating CRF peptide response;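 active means activation of at least 50%, plus an integration ratio under a set limit after plate pattern correction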;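 further: plate controls were neutral control wells without compound for no effect and CRF at EC100 for full effect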
* hit, by the source's call; i = inactive; x = no result given.

SMILES	NR3A LBD binder	TMEM16A inh	MPTP block	TMEM16A act	CRFR2-BP antag	CRFBP-R2 agonist
CC(=O)OC(C)(C)/C=C/C(=O)[C@](C)(O)C1[C@H](O)C[C@@]2(C)C3CC=C4C(C=C(O[C@@H]5O[C@H](CO)[C@@H](O)[C@H](O)[C@H]5O)C(=O)C4(C)C)[C@]3(C)C(=O)C[C@]12C (stereo partly drawn)	16*	x	2	i	-20	5
CCC(C(=O)Nc1cccc(S(=O)(=O)N(C)c2ccccc2)c1)c1ccccc1 (stereo not drawn)	-2	x	4	i	2	1
Cc1ccccc1-n1c(=O)c2ccccc2n2nnnc12	1	i	2	i	-9	2
COc1ccc(-c2cc(C(=O)N/N=C(\C)c3cccnc3)c3cc(C)ccc3n2)cc1OC	1	i	-2	i	-11	-1
COc1cc(-c2nc3c4ccccc4nc(=S)n3[nH]2)cc(OC)c1OC	-7	i	8	i	8	-1
COc1cc(/C=N/NS(=O)(=O)c2ccc3ccccc3c2)ccc1OCCN1CCOCC1	15*	i	-1	i	-9	1
O=[N+]([O-])c1cccc(-c2ccc(/C=N/Nc3nc(N4CCCCC4)nc(N4CCCCC4)n3)o2)c1	2	i	3	i	6	-1
Cc1nnsc1C(=O)Nc1cccc(Cl)c1	2	i	2	i	10	-2
CCN1C(=NCC(C)C)N[C@@H](c2cccc(F)c2)C(C(=O)OC)=C1C	-2	i	0	i	-4	-1
NS(=O)(=O)c1ccc(Nc2nc(-c3ccc4ccccc4c3)cs2)cc1	25*	i	1	i	7	-2
Cc1sc2ncnc(Sc3ccccc3C(=O)Nc3ccc(C#N)cc3)c2c1C	-2	i	1	i	61*	-4
Cc1ccc(S(=O)(=O)N2CCOCC2)cc1NC(=O)COC(=O)CCC(=O)c1cccs1	-1	i	-1	i	0	2
O=C(NCc1ccccc1)c1ccc(NC(=O)C2CCCCC2)cc1	1	x	0	x	7	-2
COc1cccc(-n2nc(C(N)=O)c(O)cc2=O)c1	0	i	-1	i	2	-4
COC(=O)c1ccc(-n2nnnc2SCC(=O)N2CCCCC2)cc1	37*	i	3	i	-45	-2
Cc1cc(C)cc(NC(=O)c2ccc(N3C(=O)C4CCCCC4C3=O)cc2)c1 (stereo not drawn)	-10	i	1	i	75*	-1
CC1=C(c2ccccc2)C(O)(c2ccccc2)C(C)C1=O (stereo not drawn)	-4	x	1	i	59*	-4
O=C(Nc1ccc(Br)cc1)C1CC(c2c(F)cccc2Cl)=NO1 (stereo not drawn)	-3	25*	1	i	8	0
COc1ccccc1Cn1c(/C=C/c2ccccc2)nc2ccccc21	11*	i	6	i	9	1
COc1ccc(CCNC(=O)CNC(=O)c2ccc(Br)o2)cc1OC	-2	i	-1	i	8	1
CCCCOc1cccc(C(=O)NC(=S)Nc2cccc(C(F)(F)F)c2)c1	12*	i	13	i	-86	2
O=C(O)c1cc(=S)nc[nH]1	-1	x	0	i	-5	0
Cn1c(N)c(N=O)c(=O)n(C)c1=S	-2	x	-2	i	7	1
CC(NC(=O)c1ccc(CS(C)(=O)=O)cc1)c1ccc(-c2ccccc2)cc1 (stereo not drawn)	2	i	-4	i	2	0
Cc1ccc(/C=C2\Oc3c(ccc(O)c3CN3CCN(CCO)CC3)C2=O)cc1	-2	i	-2	i	-16	86*
O=C(CSc1nc2ccccc2n1CC(=O)NCc1ccccc1)NCc1ccco1	0	i	-1	i	-12	-1
O=C(N/N=C/C=C\c1ccccc1[N+](=O)[O-])c1cc(-c2ccc3ccccc3c2)n[nH]1	18*	x	11	i	14	2
COc1ccc(NC(=O)c2cccnn2)cc1	-4	i	1	i	13	0
Cn1c(=O)c(NCCc2ccccc2)c2c3c(cccc31)C(=O)c1ccccc1-2	43*	i	1	i	-206	273
O=C(NNC(=S)NC(=O)c1cccc([N+](=O)[O-])c1)c1ccc(Br)cc1	-4	100*	1	i	-69	122*

Compound activity: PubChem, several laboratories
